This is part of a sample that, as a whole, favours compounds with a hit. Of some 83,000 tested, about 20% had one in any assay.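 Each cell line was grown in a 96-well plate and treated with one concentration of compound for 48 hours. Values below 10 were considered active.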 Unmarked numbers belong to inactive results. Calls of active or inactive are those of the source.

Holding throughout (assay): NCI-60 one-dose screen, 48 h (100 = growth as untreated, 0 = no growth, -100 = all killed)
Conditions in all cases: 10 µM unless noted

Test [1] has as its system HCT-15 colon.
In test [2] the test system is HT29 colon.
Test [3] deals with SNB-75 CNS.
Test [4] has as its system SNB-19 CNS.
Test [5] concerns U251 CNS.
For test [6], the system named is SK-MEL-5 melanoma.
In test [7] the test system is UACC-62 melanoma.
Test [8] concerns LOX IMVI melanoma.
Test [9] deals with SK-MEL-28 melanoma.
The test system of test [10] is SK-MEL-2 melanoma.
In test [11] the test system is EKVX NSCLC.
Test [12] concerns SN12C renal.
Test [13] concerns UO-31 renal.
For test [14], the system named is TK-10 renal.
Test [15] has as its system ACHN renal.
For test [16], the system named is CAKI-1 renal.
For test [17], the system named is A498 renal.
In test [18] the test system is CCRF-CEM leukemia.
The subject of test [19] is MOLT-4 leukemia.
In test [20] the test system is PC-3 prostate.

`CCOC(=O)c1cccc(NC2=C(Cl)C(=O)C(C)=C(C)C2=O)c1`: the growth in test [1] is 99.3%; in test [2], 110%; in [3] it was 104%; in test [4] it was 96.5%; in test [5] it was 90.9%; in test [6], 100%. For the same molecule, the growth in test [7] was 94.7%; in test [8], 91.9%; in test [9] it was 110%; in test [10] it was 104%; in [11], 74.4%; in [12], 94.8%. For the same molecule, the growth is 96.7% in test [13]; 129% in test [14]; 106% in test [15]; 89.4% in test [16]; 89.1% in test [17]; 13.9% in [18]. In addition, in [19], the growth is 5.67% (active).

Regarding `Cc1csc(/N=C(N)/N=C(\N)c2cccnc2)n1`, the growth in [1] was 42.7%; in [2], 59%; in test [3], 41.7%; in test [4], 69.4%; in test [5], 76.5%; in test [6], 80.3%. For the same molecule, the growth was 40.2% in test [7]; 65.3% in [9]; 68.2% in test [10]; 82.8% in test [11]; 80.1% in test [12]; 77.7% in [13]. For the same molecule, the growth in [14] is 116%; in [15] it was 78.4%; in [16], 60.1%; in [17], 59.6%; in [18] it was 79.2%; in test [19], 83%.

Consider `O=C(N/N=C\c1ccc([N+](=O)[O-])cc1)c1ccc2nc(-c3ccc(Br)cc3)[nH]c2c1`, for which the growth in [1] is 14.8%; in [2], -0.826% (active); in test [3], 56.4%; in test [4], 41.6%; in test [5] it was 4.44% (active); in test [20] it was 25%. Moreover, the growth in [6] is 2.52% (active); in test [7], 31.4%; in test [9], 36.8%; in test [10] it was 51.9%; in test [11], 45.4%; in test [12] it was 16.9%. The growth is 41.6% in test [13]; 64.6% in test [14]; 34.1% in [15]; 34.8% in [16]; 10.6% in test [18]; 5.71% (active) in test [19].

Turning to `CCN(CC)c1ccc(/C=N/NC(=O)c2ccc(S(N)(=O)=O)cc2)cc1`, the growth in test [1] is 20.4%; in test [2], 30.8%; in test [3], 71.1%; in test [4], 36.9%; in test [5], 33.5%; in [20], 43.8%. Moreover, the growth in [6] was -0.119% (active); in test [7], 15.7%; in [9], 22.5%; in test [10] it was 38.7%; in test [11] it was 23.6%; in test [12], 35.9%. Further, the growth was 13.3% in test [13]; 42.9% in test [14]; 14.6% in test [15]; 23% in test [16]; 44.3% in test [17]; 15.4% in test [18]. For the same molecule, the growth in [19] is 14.2%.

Regarding `O=C(CSc1nc2ccccc2c(=O)n1-c1ccccc1)N/N=C/c1ccc(Oc2ccc(Cl)cc2)cc1`, the growth in test [1] is 60.8%; in test [2], 59.1%; in [3], 60.1%; in test [4], 33.2%; in [5], 15.2%; in test [6], 71.2%. Also, the growth in [7] is 66.6%; in test [8], 14%; in [9] it was 62.4%; in [10], 86.9%; in [11], 59%; in test [12] it was 26.9%. For the same molecule, the growth was 81.2% in test [13]; 104% in [14]; 74.5% in test [15]; 59.2% in test [16]; 65.7% in [17]; 50.4% in test [18]. Also, in [19], the growth is 58.7%.

Consider `Cc1ccc(S(=O)(=O)NCCCNc2nccc(-c3[nH]c(-c4ccccc4)nc3-c3ccc(F)c(O)c3)n2)cc1`, for which the growth in [1] is 76%; in test [2] it was 96.2%; in test [3], 73.9%; in [4], 107%; in test [5], 98.2%; in test [20], 69.5%. For the same molecule, the growth was 38.6% in [6]; 18.7% in test [7]; 38.3% in test [9]; 24.8% in [10]; 94.9% in [11]; 99.2% in test [12]. For the same molecule, the growth in [13] was 115%; in [14], 134%; in test [15] it was 85.8%; in test [16] it was 90.7%; in test [17], 76.3%; in test [18], 39.7%. In addition, the growth in [19] is 39.2%.

For the molecule `CCCC[n+]1ccc(SCC(=O)n2ccc3ccccc32)c2ccccc21`, the growth in test [1] is 103%; in test [2] it was 96.9%; in test [3], 92.7%; in test [4], 97.4%; in test [5] it was 89.3%; in test [6], 85.8%. The growth in test [7] is 77.7%; in test [8] it was 101%; in test [9], 109%; in test [10] it was 99.9%; in [11], 88.1%; in test [12] it was 96.5%. The growth in test [13] was 76.5%; in [14] it was 141%; in test [15], 104%; in test [16] it was 81.9%; in test [17], 111%; in test [18], 87.3%. Besides, the growth in test [19] is 83.1%.

Turning to `CN1c2ccccc2Sc2cc(/C=N/Nc3ccnc4cc(Cl)ccc34)ccc21`, the growth in test [1] is 50.2%; in [2] it was 76.5%; in [3], 104%; in test [4] it was 94.8%; in test [5], 80.7%; in test [20], 88.6%. Further, the growth is 94.7% in [6]; 101% in test [7]; 98.3% in test [10]; 94.2% in test [11]; 95.7% in [12]; 84% in test [13]. The growth in test [14] is 115%; in test [15], 109%; in [16], 103%; in [17], 131%; in test [18], 56.2%; in test [19], 82.4%.

Values taken from PubChem BioAssay (NCI).
